IL-1B inflam inh = blocks inflammasome-driven IL-1 beta release; THP-1 LPS/ATP IL-1B secretion, AlphaLISA, 16 h; stronger effect = lower value; activity change, % at 57.5 µM; hit rate 4.7% among 360,000; AID 743279; in the data active = activity change below about -50%; inconclusive = mostly about -30% to -49%
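THP-1 cells pretreated 1 hr with compounds (up to 57.5 uM final), then stimulated with LPS (250 ng/mL final) plus ATP (1.25 mM final); secreted IL-1B measured by AlphaLISA after 16 hr, decreased signal indicating inhibition.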
HT1080 IDH1KD tx = toxicity to HT-1080 IDH1 knockdown cells (counter line) | AID 686971 | HT-1080 IDH1 knockdown viability, ATP luminescence, 48 h | hit rate 2% among 360,000 | Potency, µM (titrated, usually from 46.1 µM), without a hit: at the top dose activity, negative = toxicity, hits mostly cytotoxic;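 note: potency is the fitted concentration of half-maximal effect; 0% = DMSO wells and -100% = cell-free medium wells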
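Cytotoxicity counter-line: IDH1KD HT-1080, 48 h, CellTiter-Glo. Curves classed by r2, magnitude and activity.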
TDP1 cell noCPT = qHTS for Inhibitors of human tyrosyl-DNA phosphodiesterase 1 (TDP1): qHTS in cells in absence of CPT | DT40 Tdp1-/- hTDP1 cells, no CPT, ATP luminescence, 48 h | Potency, µM (titrated, usually from 46.2 µM), inactives show at the highest dose activity change, negative = growth inhibition, usual class: inhibitors | hit rate 15% among 420,000 | AID 686978, 2013; note: potency is the fitted concentration of half-maximal effect; nearly all actives have a fitted effect of over 55% in size
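Growth of hTDP1-complemented DT40 Tdp1-knockout cells is measured by ATP luminescence after at least 48 hr compound exposure at 37 °C, with DMSO substituting for the 20 nM CPT used in the parallel screen.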
HT1080-NT tox = kills 2HG-producing HT-1080-NT fibrosarcoma cells; HT-1080-NT fibrosarcoma viability, CellTiter-Glo ATP luminescence, 48 h; Potency, µM (series often up to 46.1 µM), for the others: at the top dose activity, negative = less viability, usual class: cytotoxic; hit rate 1.6% among 360,000; AID 686970;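 note: NT is the 2HG producing partner of a matched IDH1 knockdown line; potency is the fitted concentration of half-maximal effect; 0% = DMSO-treated cells and -100% = media-only wells without cells; nearly all actives have a fitted effect of over 55% in size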
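A 48-hour cytotoxicity screen used HT-1080-NT cells plated 2 hours before compound delivery. ATP-based CellTiter-Glo luminescence measured viability, normalized to DMSO and no-cell controls.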
TDP1 cell CPT = growth inhibition of DT40 Tdp1-/-;hTDP1 cells with camptothecin (screen for TDP1 inhibitors); chicken DT40 Tdp1-/-;hTDP1 cells + 20 nM CPT, ATP luminescence, 48 h; Potency, µM (highest dose often 46.2 µM), inactives show top-dose activity change, negative = growth inhibition, hits mostly inhibitors; hit rate 12% among 420,000; AID 686979; note: potency is the fitted concentration of half-maximal effect; nearly all actives have a fitted effect of over 55% in size
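Chicken DT40 Tdp1-/- cells stably complemented with human TDP1 were seeded at 400 cells/well in medium containing 20 nM camptothecin, exposed to pin-transferred compounds, and grown at 37 °C for at least 48 hr. Viability was read as ATP luminescence.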
* hit, by the source's call; ? = inconclusive; / = not tested or not shown; [ ] = another dose, or the depositor's remark. Compounds with a hit are over-represented: about 19% of the library has one in this group of screens. Unless noted, calls come from the whole dose curve; as a rule, active = well fitted curve in the direction sought with a large enough effect; inconclusive = small, poorly fitted or top-dose-only effect, or another doubt; inactive = no such curve, though single readings can be large; an effect the other way counts as inactive or inconclusive. Unless noted, % is set by controls: 0 for no effect and ±100 for the full control effect.

SMILES | IL-1B inflam inh | HT1080 IDH1KD tx | TDP1 cell noCPT | HT1080-NT tox | TDP1 cell CPT
COc1ccc(-c2csc(NC(=O)c3ccccc3NS(=O)(=O)c3ccc(F)c(F)c3)n2)cc1 | -67.8* | 1.64µM* | 2.59µM* | ? | 2.31µM*
CC[C@]12c3[nH]c4cc(-c5ccco5)ccc4c3CCN1C(=O)[C@@H](CC(=O)NCCCN(C)C)C[C@@H]2C(=O)N1CCN(C(=O)c2ccco2)CC1 | 11.2 | 5.3% | -24.7% | 5.7% | -3.9%
COc1cc(/C=C2\CCc3c2nc2ccccc2c3C(=O)O)cc(OC)c1OC | 19.7 | ? | -17.0% | ? | -4.0%
Cn1c(=O)c(=O)n(C)c2cc(N3CCCC3)c(NC(=O)c3ccccc3F)cc21 | / | / | -23.5% | / | -2.3%
O=C(NNC(=O)c1ccc(F)cc1)C(=O)N1CCCCC1 | -5.5 | 7.8% | 4.7% | 8.0% | 2.1%
Cc1ccc(C(=O)N/N=C\c2cccs2)cn1 | -7.0 | 0.1% | -6.5% | 20.1% | -7.1%
Cn1c(=O)c2cc(NC(=O)Cc3cccnc3)ccc2n1-c1ccc2ccccc2c1 | -8.3 | 18.4µM* | 14.6µM* | ? | 14.6µM*
COC(=O)c1c(OCCN2CCCCC2)cc(=O)n2c1CCN(Cc1cccc3nccnc13)CC2 | / | / | -21.0% | / | -19.4%
CCN1CCN(Cc2ccc(NC(=O)c3cc(NC(=O)c4ccc5n[nH]nc5c4)cc(OC)c3)cc2C(F)(F)F)CC1 | 2.5 | 10.8% | -7.2% | 0.7% | 11.9%
Cc1cc(C(=O)OCC(=O)NCCc2ccccc2)c2ccccc2n1 | 19.7 | -2.6% | 2.7% | -4.3% | -20.4%
CN(C(=O)COC(=O)c1nn(C)c(=O)c2ccccc12)c1c(N)n(Cc2ccccc2)c(=O)[nH]c1=O | 3.7 | 7.5% | -17.0% | -1.3% | -1.1%
Cc1ccc(S(=O)(=O)N2CCC(=O)N(CCOC(=O)Nc3cc(C)cc(C)c3)CC2)cc1 | -12.5 | 0.0% | ? | -6.3% | 16.4µM*
O=C1NCCCC2c3c(cc(Br)c(O)c3Br)OC12N1CCCCC1 (centres undefined) | 6.0 | 0.4% | -3.2% | 8.0% | -17.2%
Cc1ccc(-c2nn(C)c(=O)c3ccccc23)cc1CN1CCCCC1 | -6.9 | -0.3% | ? | -4.8% | -29.4%
CC(=O)Nc1ccc(N=Cc2c(O)c(C(=O)Nc3ccccc3)cc3ccccc23)cc1 | 56.7 | ? | 16.4µM* | -28.2% | ?
COc1ccc2oc(=O)cc(CN3CCN(c4ccc(F)cc4)CC3)c2c1 | / | / | 23.1µM* | / | ?
O=C(c1ccncc1)N1CCC2(CC1)CN(c1ccccc1)C2 | / | / | ? | / | 16.4µM*
COC(=O)c1ccc(CSc2ccc3nnc(-c4ccc(OC)c(OC)c4)n3n2)o1 | 0.0 | 2.7% | 10.3µM* | 5.8% | ?
CC1=C(c2ccc(F)cc2)S(=O)(=O)N=C1N1CCC(C(=O)NCCc2ccco2)CC1 | / | / | -22.0% | / | -6.2%
CCSc1nc(-c2cccs2)nc2ccccc12 | 5.9 | -14.6% | 18.4µM* | -14.3% | 14.6µM*
Cc1nc(C(=O)NCCC(C)C)sc1C1(C)CC(c2ccccc2)=NO1 (centres undefined) | -8.6 | 9.9% | -28.1% | 16.5% | -23.1%
COCCn1c(SCC(=O)NC2CCCC2)nc2c(c1=O)SCC2 | 12.0 | -0.3% | -7.3% | -0.5% | -2.6%
CC(=O)N1C2=CCCC3CCCCC23c2ccccc21 (centres undefined) | -9.5 | 11.6% | 25.9µM* | 16.1% | 20.6µM*
CCOC(=O)CSc1nc2ccc(NC(=O)c3ccc(Cl)cc3)cc2s1 | / | / | ? | / | -27.0%
O=C(NCc1ccccc1)c1c(Cl)nc(Cl)c(Cl)c1Cl | -107.4* | 7.31µM* | 18.4µM* | 10.3µM* | ?
SMILES | IL-1B inflam inh | HT1080 IDH1KD tx | TDP1 cell noCPT | HT1080-NT tox | TDP1 cell CPT
COc1cccc(N2CCN(CC(=O)NC(C)c3ccccc3)CC2)c1 (centres undefined) | -14.4 | 11.2% | 4.9% | 21.5% | 13.1%
COc1ccccc1NC(=O)Nc1ccc(C)cn1 | 7.4 | 6.9% | -18.2% | 12.8% | -9.7%
CCc1ccc(/C(C)=N/NC(=O)c2c[nH]c3ccccc23)s1 | -25.6 | -16.6% | -19.6% | -0.1% | ?
CCOC(=O)c1sc2nc(C)nc(NCc3ccccc3OC)c2c1C | -29.7 | 0.9% | ? | 2.5% | 23.1µM*
COc1cc(N/N=C(\C)c2ccc(N)cc2)nc(-c2ccccc2)n1 | ? | -24.8% | 18.4µM* | -1.6% | 23.1µM*
O=C(Nc1ccccc1)Nc1ccc2ccccc2c1 | -0.9 | -1.0% | 17.7% | -0.6% | -6.7%
Cc1ccc(NCc2nnc(SCC(=O)Nc3ncc(C)s3)n2CC2CCCO2)c(C)c1 (centres undefined) | -9.6 | -5.8% | ? | -10.0% | -7.7%
C#CCOCCOCCOCCNc1nc(N2CCN(C(=O)C([C@@H](C)CC)n3cc(C(N)CO)nn3)CC2)nc(N2CCN(C(=O)C([C@@H](C)CC)n3cc(C(N)COC(=O)C(F)(F)F)nn3)CC2)n1 (some centres undefined) | 4.6 | 13.1% | 0.3% | 11.6% | -4.7%
NC(=O)[C@@H]1CC2(CC(c3cccc(NC(=O)COc4ccc(Cl)cc4)c3)=NO2)CN1C(=O)COc1ccc(Cl)cc1 (some centres undefined) | -54.8* | ? | 11.6µM* | ? | ?
Cc1onc(-c2c(F)cccc2Cl)c1C(N)=S | -22.7 | 3.1% | -18.5% | 0.6% | -7.1%
COC(=O)C1=C(C)NC(C)=C(C(=O)OC(C)C)C1c1cccc2nonc12 (centres undefined) | -11.8 | -16.0% | ? | 4.6% | ?
O=c1[nH]nc(N/N=C/c2ccccc2OC(F)F)c(=O)[nH]1 | -12.2 | 0.7% | 9.7% | 0.8% | -3.8%
COc1ccc2[nH]c(=O)c(CN(C(=O)c3cccnc3)c3ccc(C)c(C)c3)cc2c1 | -14.1 | -25.7% | ? | -20.0% | 11.6µM*
CC/C=C/C(=O)N1CC2(CC(c3cccc(NC(=O)COc4ccc(Cl)cc4)c3)=NO2)C[C@H]1C(N)=O (some centres undefined) | ? | -2.5% | ? | -0.4% | 29.1µM*
NC(=O)c1c(NC(=O)CN2CCN(S(=O)(=O)c3ccccc3)CC2)sc2c1CCC2 | -51.1* | -11.0% | 18.4µM* | ? | 13µM*
COc1cccc(-c2nc3cc4c(cc3cc2CN(C(=O)c2csc(C)n2)C2CC2)CCC4)c1OC | / | / | 23.1µM* | / | -12.3%[9.04 µM]
Cc1ccc(S(=O)(=O)Nc2nc(-c3ccccc3)cs2)cc1 | 17.4 | 1.3% | -5.6% | 0.0% | 1.5%
COc1ccc(N(C(=O)CSCC(=O)Nc2cc(C)on2)C(C(=O)NC2CCCCC2)c2ccc(O)c(O)c2)cc1 (centres undefined) | 0.8 | 6.2% | ? | 3.3% | -24.1%
CCOc1ccc(CCNC(=O)c2ccc(CS(=O)Cc3ccc(Cl)cc3)o2)cc1 (centres undefined) | -8.5 | -11.1% | ? | -4.2% | 16.4µM*

High-throughput results from PubChem BioAssay.
